Bioassay records as filed in PubChem BioAssay.
Hits are enriched below; roughly 3.3% of the tested compounds scored in any of these assays.
Cardio protect: myocardial damage modulation in H9c2 cells. AID 588492. 360,000 compounds, 0.63% hits. H9c2 cardiomyocytes, H2O2 injury protection, ATPLite, 2 h. protection from H2O2 cell death, % at 20 µM;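 active = compounds giving at least 50% protection of heart cells from peroxide-induced death in the single-dose screen, raw or plate-pattern-corrected value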
Calb FLC: C. albicans growth modulation with fluconazole; C. albicans CaCi-2 (fluconazole-resistant clinical isolate) + fluconazole, Alamar Blue growth, 48 h; 300,000 compounds, 0.57% hits; AID 1979; growth inhibition, % (concentration not given with the values);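 active = growth inhibition above about 58% in most replicates, limit read from the data, passing the limit was not always enough; inconclusive = exactly half the replicates above a set limit; inactive = most replicates below a set limit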;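 note: all wells also contain fluconazole at 8 µg/ml as a sub-toxic cotreatment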
PHOSPHO1 inh: PHOSPHO1 (human) inhibition. Q8TCT1. recombinant PHOSPHO1, absorbance phosphatase assay. inhibition, % at 13.3 µM. 290,000 compounds, 1.1% hits. AID 1565; in the data active = inhibition above about 60%
Cl transport mod: modulates chloride dependent transport by human KCC2; Q9H2X9; KCC2 cells, thallium flux FluoZin-2 fluorescence; B-score of Tl+ flux slope (higher = more flux/activation; lower = inhibition) at 10 µM; 190,000 compounds, 2.2% hits; AID 1456;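 active = thallium flux slope and its plate-corrected score both differing from the plate sample mean at a set confidence after two filtering rounds, in either direction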;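 note: slope of fluorescence scaled to starting intensity during 10 to 20 s after thallium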
Target sequence (Q9H2X9 whole entry, looked up): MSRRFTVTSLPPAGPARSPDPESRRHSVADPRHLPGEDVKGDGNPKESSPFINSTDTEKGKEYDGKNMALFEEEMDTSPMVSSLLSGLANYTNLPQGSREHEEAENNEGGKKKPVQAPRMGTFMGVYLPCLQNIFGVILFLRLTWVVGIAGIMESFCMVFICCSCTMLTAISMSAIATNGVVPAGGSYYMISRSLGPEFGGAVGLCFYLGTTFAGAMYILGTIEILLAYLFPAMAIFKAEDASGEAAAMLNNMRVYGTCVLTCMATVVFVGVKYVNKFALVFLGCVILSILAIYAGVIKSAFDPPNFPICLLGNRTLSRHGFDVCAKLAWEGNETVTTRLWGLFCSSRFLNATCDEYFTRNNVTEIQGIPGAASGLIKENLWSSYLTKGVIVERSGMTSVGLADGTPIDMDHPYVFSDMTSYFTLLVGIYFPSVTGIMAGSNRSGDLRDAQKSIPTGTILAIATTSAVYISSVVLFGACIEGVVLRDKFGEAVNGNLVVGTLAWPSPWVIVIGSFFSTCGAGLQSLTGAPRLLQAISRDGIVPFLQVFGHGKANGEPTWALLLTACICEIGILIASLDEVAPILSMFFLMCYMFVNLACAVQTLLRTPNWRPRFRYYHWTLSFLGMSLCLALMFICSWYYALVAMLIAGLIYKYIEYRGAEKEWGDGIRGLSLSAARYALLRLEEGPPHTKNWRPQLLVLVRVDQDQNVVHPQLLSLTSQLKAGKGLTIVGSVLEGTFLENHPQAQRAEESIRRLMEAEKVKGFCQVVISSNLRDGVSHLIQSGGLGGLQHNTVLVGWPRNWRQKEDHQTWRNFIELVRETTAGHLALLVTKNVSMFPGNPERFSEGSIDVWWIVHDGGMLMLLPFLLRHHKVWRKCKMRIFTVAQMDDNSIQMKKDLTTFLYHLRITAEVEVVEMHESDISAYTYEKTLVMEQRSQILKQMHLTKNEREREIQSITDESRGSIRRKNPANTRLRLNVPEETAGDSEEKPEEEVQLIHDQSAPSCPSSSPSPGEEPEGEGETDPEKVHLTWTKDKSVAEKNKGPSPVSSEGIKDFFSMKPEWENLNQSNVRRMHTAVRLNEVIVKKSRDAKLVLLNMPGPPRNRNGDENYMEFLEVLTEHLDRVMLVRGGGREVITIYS
Efflux pump mplx: antifungal efflux pump inhibition, Nile Red retention | S. cerevisiae Candida pump triplex | inhibition, % at 10 µM | 330,000 compounds, 0.44% hits | AID 485275;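 active = plate passing quality check with inhibition over a set limit, or well fluorescence over plate mean plus 4 SD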;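 note: Nile Red retained in pooled yeast measured as flow cytometry median fluorescence; higher means more Nile Red kept so more efflux inhibition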
KCC2 sec1: KCC2 (human) modulation, secondary assay. shares compounds with Cl transport mod. HEK293-KCC2, thallium flux, FluoZin2 fluorescence; active compounds read high. normalised thallium flux (F/F0 slope) at 10 µM. 3,700 compounds, 15% hits;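 active = thallium flux slope above the same plate's solvent-only control mean plus 3 SD; inconclusive = the two replicate wells disagree; inactive = no significant difference from solvent-only control wells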
KCC2 bumet counter: thallium flux persisting under bumetanide in KCC2 cells, counter-screen secondary assay | shares compounds with Cl transport mod | HEK293-KCC2 + bumetanide/ouabain, thallium flux FluoZin2; active compounds read high | normalized thallium flux at 10 µM | 3,700 compounds, 49% hits | AID 1714;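 active = thallium entry rate above the same plate's blocked-transporter control wells by more than 3 SD; inconclusive = the two repeat wells disagree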;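 note: raw slope of fluorescence over initial fluorescence between 10 and 20 s after thallium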
KCC2 sec2: KCC2 (human) modulation, second secondary assay. shares compounds with Cl transport mod. HEK293-KCC2, thallium flux FluoZin2 fluorescence; actives lie on both sides; F/F0 rise rate, 10–20 s post-thallium. normalized thallium flux at 10 µM. 3,700 compounds, 23% hits;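 active = thallium flux slope more than 3 SD above or below the plate's solvent-only control mean, mostly below; inconclusive = the two repeat wells disagreed; inactive = no significant shift from solvent-only controls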
HEK counter1: acts in parental HEK cells, KCC2 counter-screen; shares compounds with Cl transport mod; thallium flux rate (normalised fluorescence) at 10 µM; 3,700 compounds, 46% hits; HEK293 parental cells, thallium flux FluoZin2, ouabain; baseline-ratio fluorescence slope, 10–20 s after thallium;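 active = thallium flux rate significantly above the same plate's solvent-only control wells, beyond their mean plus 3 SD; inconclusive = the two replicate wells gave conflicting results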
KCC2 retest ouab: confirmation of human KCC2 modulators with ouabain | raw Tl+ flux slope (below DMSO = inhibition, above = activation) at 10 µM | 3,700 compounds, 48% hits | AID 1717 | shares compounds with Cl transport mod | HEK293-KCC2, thallium flux FluoZin2 fluorescence; bidirectional: low = inhibitor, high = activator;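 active = thallium flux slope beyond 3 SD from same-plate DMSO control mean in most replicates, usually higher, sometimes lower; inconclusive = repeat tests gave conflicting results; inactive = no significant difference from controls in most replicates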;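 note: slope of initial-normalized fluorescence between seconds 10 and 20 after thallium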
HEK counter2: acts in parental HEK cells, second KCC2 counter-screen; HEK293 parental, thallium flux FluoZin-2 fluorescence slope; thallium flux slope at 10 µM; 3,700 compounds, 33% hits; AID 1718; shares compounds with Cl transport mod;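 active = thallium flux slope above the same plate's solvent-control mean plus 3 SD in both duplicate wells; inconclusive = duplicate wells that disagreed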;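 note: run without ouabain in cells lacking the KCC2 cotransporter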
Of the large screens only hits and unclear results are named; the others gave an inactive call (follow-up assays come after a bar, where shown).

Cn1c(CSc2nc3ccccc3s2)nnc1SCC(=O)NCc1ccccn1	Cl transport mod -4 | KCC2 sec1 inactive | KCC2 bumet counter inactive | KCC2 sec2 inactive | HEK counter1 inactive | KCC2 retest ouab inconclusive | HEK counter2 inactive
S=C(Nc1ccccn1)NC1CCCC1	none
CCSc1oc(-c2ccco2)nc1S(=O)(=O)c1ccccc1	Cl transport mod 6.5 | KCC2 sec1 inactive | KCC2 bumet counter inactive | KCC2 sec2 inactive | HEK counter1 inactive | KCC2 retest ouab inactive | HEK counter2 inactive
CCOC(=O)c1ccccc1NC1OC(=O)c2ccccc21 (centres undefined)	Cl transport mod -3.95 | KCC2 sec1 inconclusive | KCC2 bumet counter inactive | KCC2 sec2 inactive | HEK counter1 inconclusive | KCC2 retest ouab inactive | HEK counter2 inconclusive
NNC(=S)Nc1ccc(C(F)(F)F)cc1Cl	Cl transport mod 16 | KCC2 sec1 inactive | KCC2 bumet counter 0.03 | KCC2 sec2 inactive | HEK counter1 0.02 | KCC2 retest ouab inactive | HEK counter2 0.014
O=C(NCc1ccco1)c1nc2c(nnn2Cc2ccccc2Cl)c(=O)[nH]1	Cl transport mod -3.3 | KCC2 sec1 inactive | KCC2 bumet counter inactive | KCC2 sec2 inactive | HEK counter1 inconclusive | KCC2 retest ouab 0.014 | HEK counter2 inactive
O=C(Cn1cnc2c(nnn2Cc2ccccc2F)c1=O)OCc1ccccc1	Cl transport mod -7.37 | KCC2 sec1 inactive | KCC2 bumet counter inactive | KCC2 sec2 inactive | HEK counter1 inactive | KCC2 retest ouab 0.0148 | HEK counter2 inactive
CNc1ccccc1C(=O)OCC(=O)N(CCOC)c1c(N)n(CC(C)C)c(=O)[nH]c1=O	none (no result: PHOSPHO1 inh, Cl transport mod)
CC1CCN(C(=O)COC(=O)CCC(=O)c2ccc(Cl)cc2)CC1	none (no result: Calb FLC, PHOSPHO1 inh, Cl transport mod)
COc1cccc(C(=O)Oc2ccc3ccc(=O)oc3c2)c1	none (no result: Cl transport mod)
Cc1ccc(C)c(Cn2nnc3c(=O)[nH]c(C(=O)NCc4ccco4)nc32)c1	Cl transport mod -5.7 | KCC2 sec1 inactive | KCC2 bumet counter inactive | KCC2 sec2 0.023 | HEK counter1 0.0062 | KCC2 retest ouab 0.014 | HEK counter2 inconclusive
CCC(=O)Oc1ccc(C(CC)C(CC)c2ccc(OC(=O)CC)cc2)cc1 (centres undefined)	Cl transport mod 11 (no result: Calb FLC) | KCC2 sec1 inactive | KCC2 bumet counter inactive | KCC2 sec2 inactive | HEK counter1 inactive | KCC2 retest ouab inactive | HEK counter2 inactive
Cc1cccc(C)c1NC(=S)N/N=C1\CC2CC=CC12 (centres undefined)	none
COc1ccc(Nc2oc(COc3ccccc3F)nc2C#N)cc1	none (no result: Cl transport mod)
O=C(c1cc(=O)[nH]c2ccccc12)N1CCN(S(=O)(=O)c2ccc3ccccc3c2)CC1	Cardio protect 102.8
N#CC(c1nc2ccccc2nc1N1CCCC1)S(=O)(=O)c1ccccc1 (centres undefined)	Calb FLC inconclusive (no result: Cl transport mod)
CC(=O)c1ccc(NC(=O)c2cccs2)cc1	none
O=C(C1CCCCC1)N1CCCC(c2nc3c(nnn3Cc3ccccc3)c(=O)[nH]2)C1 (centres undefined)	none (no result: Cl transport mod) | KCC2 sec1 inactive | KCC2 bumet counter inconclusive | KCC2 sec2 0.0264 | HEK counter1 0.00609 | KCC2 retest ouab 0.0156 | HEK counter2 inconclusive
CCCCn1nnnc1C(c1cc2ccccc2o1)N1CCN(C/C=C/c2ccccc2)CC1 (centres undefined)	none (no result: Calb FLC, PHOSPHO1 inh, Cl transport mod, Efflux pump mplx)
COc1cc(C)ccc1OCCCOc1ccccc1Br	none
O=C(Cn1ncc(Cl)c(Cl)c1=O)c1ccc(Cl)cc1	none
S=c1[nH]nc(Cc2cccc3ccccc23)o1	Cl transport mod -8 | KCC2 sec1 inactive | KCC2 bumet counter inactive | KCC2 sec2 0.015 | HEK counter1 inactive | KCC2 retest ouab inconclusive | HEK counter2 inactive
COc1ccc(N(C)S(=O)(=O)c2ccc(Cl)c(C(=O)NCCc3ccc(Cl)cc3)c2)cc1	Cl transport mod -6.1 | KCC2 sec1 inactive | KCC2 bumet counter inactive | KCC2 sec2 0.018 | HEK counter1 0.0054 | KCC2 retest ouab 0.0095 | HEK counter2 inactive
S=C(NCc1ccccc1Cl)Nc1ccccc1Cl	Cl transport mod 6.1 | KCC2 sec1 inactive | KCC2 bumet counter 0.012 | KCC2 sec2 inactive | HEK counter1 inactive | KCC2 retest ouab inconclusive | HEK counter2 inactive
COCCNc1cc(C)c(C#N)c2nc3ccccc3n12	none | KCC2 sec1 inactive | KCC2 bumet counter inconclusive | KCC2 sec2 inactive | HEK counter1 inactive | KCC2 retest ouab inactive | HEK counter2 inconclusive
O=C(c1ccccn1)N1CCN(S(=O)(=O)c2ccc3ccccc3c2)CC1	none
Cc1cc(C)cc(N(CCC#N)C(=O)CSc2ncnc3sccc23)c1	none (no result: Calb FLC, PHOSPHO1 inh, Cl transport mod)
N#C/C(=C/c1ccc(N2CCCCCC2)o1)c1ccc(F)cc1	none (no result: PHOSPHO1 inh, Cl transport mod) | KCC2 sec1 inactive | KCC2 bumet counter inconclusive | KCC2 sec2 inactive | HEK counter1 inconclusive | KCC2 retest ouab 0.013 | HEK counter2 inactive
Cc1ccc(OCC(=O)Oc2ccc(C(C)C)cc2)cc1	none (no result: PHOSPHO1 inh, Cl transport mod)
Cc1ccc(-n2[nH]c(C)c(/C=N/c3cccc(C)n3)c2=O)cc1	Cl transport mod 4.91 | KCC2 sec1 inactive | KCC2 bumet counter 0.0128 | KCC2 sec2 inactive | HEK counter1 0.0129 | KCC2 retest ouab inconclusive | HEK counter2 inactive
CCn1ccnc1CN(C)Cc1nc(-c2ccccc2)no1	PHOSPHO1 inh 60
CCOc1ccc2nc(N3C(=O)CNC3=S)sc2c1	Cl transport mod 10 | KCC2 sec1 0.014 | KCC2 bumet counter 0.031 | KCC2 sec2 inactive | HEK counter1 0.014 | KCC2 retest ouab 0.026 | HEK counter2 0.012
O=C1CC2(CCN(C(=O)c3c(F)cccc3F)CC2)Oc2ccccc21	none (no result: PHOSPHO1 inh, Cl transport mod)
COc1ccc(N2CCN(C(=O)CSc3nnc(-c4cc5ccccc5cc4O)n3C)CC2)cc1	Calb FLC inconclusive
O=C(NCc1ccco1)c1ccc(F)c(S(=O)(=O)N2CCCCC2)c1	none
